Source: the supplement of paper PMC3334620
In all, about 33,000 sequences were measured (“E-score (-0.5 to 0.5)”: median about -0.011, highest 2% from about 0.28 on). Shown is part of a subset that was picked to be rich in the highest values.

biological target: T1, Gcr1 (UniProt P07261); experiment: PBM E-score (8-mer binding enrichment) (E-score (-0.5 to 0.5)); higher = stronger / more preferred TF binding; conditions: protein concentration: 100 nM; construct: GST-full length
T1 sequence: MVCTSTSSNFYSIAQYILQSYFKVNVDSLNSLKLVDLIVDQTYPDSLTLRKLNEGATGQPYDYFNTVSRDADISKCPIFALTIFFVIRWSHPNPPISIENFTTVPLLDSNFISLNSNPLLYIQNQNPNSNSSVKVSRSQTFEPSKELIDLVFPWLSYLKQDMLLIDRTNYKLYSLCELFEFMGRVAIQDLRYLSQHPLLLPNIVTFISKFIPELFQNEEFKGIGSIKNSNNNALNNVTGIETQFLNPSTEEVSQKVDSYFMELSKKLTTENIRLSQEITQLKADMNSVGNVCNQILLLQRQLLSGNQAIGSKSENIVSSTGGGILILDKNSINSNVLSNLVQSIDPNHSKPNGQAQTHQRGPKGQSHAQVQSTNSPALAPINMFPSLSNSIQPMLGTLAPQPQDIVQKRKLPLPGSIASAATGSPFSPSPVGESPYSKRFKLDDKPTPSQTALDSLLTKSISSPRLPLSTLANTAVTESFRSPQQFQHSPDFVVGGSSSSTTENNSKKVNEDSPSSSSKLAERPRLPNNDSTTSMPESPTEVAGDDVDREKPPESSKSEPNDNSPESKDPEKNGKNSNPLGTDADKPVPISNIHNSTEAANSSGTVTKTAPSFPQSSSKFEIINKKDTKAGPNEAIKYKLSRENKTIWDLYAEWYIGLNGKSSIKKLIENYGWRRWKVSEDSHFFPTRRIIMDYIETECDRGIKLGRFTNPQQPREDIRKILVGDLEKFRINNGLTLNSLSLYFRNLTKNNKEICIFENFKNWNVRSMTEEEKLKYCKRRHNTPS
Description: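 Universal 'all 10-mer' protein binding microarrays (Agilent AMADID 015681) probed with GST-tagged S. cerevisiae TFs (full-length or DBD) made by in vitro transcription/translation (PURExpress), about 100-200 nM. Bound TF was detected with fluorescent anti-GST. Each ungapped 8-mer (which stands for itself and its reverse complement) is scored by the PBM enrichment score (E-score), a modified Wilcoxon-Mann-Whitney statistic from -0.5 to +0.5, computed with the Universal PBM Analysis Suite. Scale: above 0.35 generally sequence-specific binding.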

Row | Sequence | PBM E-score
1 | AGGATCCA | 0.263
2 | AACAATCC | -0.0423
3 | CAGAACCC | 0.208
4 | AAGAAAAA | 0.164
5 | AGGCACTG | -0.0493
6 | AGATTCCT | 0.399
7 | AATTTGGA | 0.263
8 | CGGAACCA | 0.114
9 | TATTGCCA | 0.00643
10 | CTCTCGCA | 0.0115
11 | CGACTCCA | 0.0419
12 | AAAGGGTT | -0.0414
13 | AGCGTCAC | -0.078
14 | CCGGCATC | 0.38
15 | AGTGGCTA | -0.0284
16 | CGTATCTA | 0.0661
17 | CTGGCGCC | 0.319
18 | TCCTATAA | 0.334
19 | CCAGCCAC | 0.0313
20 | AAAAGAAC | -0.0325
21 | CCAGAAGA | 0.187
22 | AGTGTCAG | -0.142
23 | ACGTCAGA | -0.0561
24 | CCCACTAA | 0.241
25 | ATGCTAAC | 0.139
26 | ACTCCCTA | -0.0517

Row | Sequence | PBM E-score
27 | ACCCACTG | 0.147
28 | AGTGGATC | 0.286
29 | CGTCGGTA | -0.15
30 | AAAGCCTC | -0.0619
31 | CCTGCTCA | -0.0926
32 | AAGAGAGC | -0.276
33 | CTGGTTGC | 0.288
34 | ATGGAAGG | -0.201
35 | AGCGTCTA | 0.307
36 | GCTATTGA | -0.21
37 | CACACAAG | 0.128
38 | AGACATTA | -0.0316
39 | GGTAGCAC | 0.0683
40 | CGGTTCCA | 0.189
41 | GAAGCCAC | 0.417
42 | CAGACGCG | 0.136
43 | CGCGTCTA | 0.137
44 | ACAGTGGC | 0.00948
45 | ATGACCCG | -0.321
46 | CACATCCA | 0.0944
47 | AGGTATCC | 0.28
48 | GAAGCCTC | 0.283
49 | ATAGTAGC | 0.286
50 | AGGAGTCC | 0.303
51 | GGGAACCA | 0.314
52 | AACATCCG | 0.164

Row | Sequence | PBM E-score
53 | CTGTCTTA | 0.0396
54 | GCATCCGA | 0.33
55 | GCACGCCC | -0.122
56 | CGTAGTGA | -0.043
57 | AGTCGGAC | -0.093
58 | AGCCCCCG | -0.0643
59 | AACAGGAA | 0.334
60 | ACATTACA | 0.178
61 | CGGGAGCA | -0.109
62 | CATAACCC | -0.121
63 | AAACAGAG | -0.244
64 | CCACAAAC | 0.19
65 | AGGATTCG | 0.126
66 | GAGAAGCA | 0.111
67 | AACGCAGC | 0.0364
68 | GGTTCCCA | 0.327
69 | ATCTAGCC | 0.0906
70 | CGGGTGCC | 0.377
71 | CTCAATAC | -0.00463
72 | CGGTCGAG | 0.0179
73 | ATGGATTC | 0.272
74 | AAAATAGC | 0.272
75 | CCAGCTTA | -0.0932
76 | CACCGAGA | -0.00934
77 | AGCATCAA | 0.0409
78 | CAGGATCC | 0.345

Row | Sequence | PBM E-score
79 | GTTCATAA | 0.0771
80 | CATCGACG | -0.0993
81 | ATTCCACG | 0.0676
82 | ACGCAACC | 0.121
83 | CTGTGGCA | 0.0358
84 | CCGAATCC | 0.133
85 | ACTTCCAT | 0.145
86 | ACTTCGTA | 0.0106
87 | GACGCCTC | 0.282
88 | AAAAGAAG | 0.309
89 | GAATCCCC | 0.0893
90 | AAAATGGA | 0.142
91 | CGACATTC | -0.0306
92 | AAACGCCG | 0.0308
93 | CGGATCCC | 0.341
94 | ATTATCCG | 0.00436
95 | CGCAGCTA | 0.34
96 | AGCAGCTA | 0.273
97 | GATCACCA | -0.0057
98 | AGCAACCG | 0.0554
99 | ACGCGTCT | 0.155
100 | ATTCCAAG | 0.196
101 | CACGAAGC | 0.311
102 | TCTAAGAA | 0.0856
103 | CCGGAATC | 0.219
104 | ACGCTTGA | 0.0746

Row | Sequence | PBM E-score
105 | GAGTTGCA | -0.0956
106 | CATTCCCA | 0.103
107 | AAAATAGT | 0.0219
108 | GGGCCAAC | -0.13
109 | AAATCCAT | 0.129
110 | CCTCTCGC | -0.0389
111 | AAAGGAAC | 0.219
112 | CCCACGAG | -0.0381
113 | CTGGAAAA | -0.00671
114 | GGGATCCA | 0.347
115 | GCAGAAGC | 0.0881
116 | GAAGTAAA | -0.0223
117 | AATGGTGC | 0.208
118 | AACGTCTT | 0.158
119 | ATCCTACG | -0.00941
120 | AGTGCTTC | -0.0411
121 | AGGCAATC | -0.245
122 | CAGGACGC | 0.412
123 | ATCCTGTA | 0.28
124 | TGCAGCCA | 0.00515
125 | ATCCAAAA | 0.282
126 | GCGCGCCA | 0.0132
127 | ATTAGTGA | 0.0812
128 | AACCGGAA | 0.2
129 | GCATCCTA | 0.4
130 | AGGCATCA | -0.162

Row | Sequence | PBM E-score
131 | CCGCACAC | -0.0537
132 | ATACCTGC | 0.115
133 | AGACGCTC | 0.185
134 | CGCCAATA | 0.144
135 | ACCCACTC | 0.0683
136 | TTAACCAA | -0.0373
137 | ACTTCCCA | 0.0658
138 | ACTGCTAT | -0.225
139 | AACTTCCC | -0.0101
140 | TAATGGAA | 0.28
141 | ATCCCATG | -0.0862
142 | AAGATGCT | 0.288
143 | CAGATAGG | 0.0828
144 | CAACGCCC | 0.0625
145 | AGGCTTCG | 0.00576
146 | ATTAGACG | 0.295
147 | GAGCATAC | -0.155
148 | ATCGCCGG | 0.123
149 | CACCTTAG | 0.141
150 | GGGCACCC | 0.321
151 | GCTTCTCA | 0.299
152 | AAGGAAGG | -0.0778
153 | CAGCATCA | -0.00923
154 | ATAAGACG | 0.192
155 | AGGGCACC | 0.13
156 | GGGTGATA | 0.0068

Row | Sequence | PBM E-score
157 | CTGGTTCA | -0.192
158 | CTCCAGCC | -0.183
159 | GACAGACC | -0.157
160 | AGGACGCC | 0.453
161 | ATGGCCCG | -0.309
162 | GCAGCTGC | 0.249
163 | ACGGAGGC | -0.00955
164 | CACCACTA | 0.298
165 | CATGCCGA | 0.041
166 | GCGCTTAC | -0.17
167 | GAGCAGCC | 0.217
168 | CCAGATTC | 0.326
169 | GGCATCCC | 0.4
170 | CCGGCGCG | -0.112
171 | CCGGCAGG | -0.253
172 | GCCTACTA | 0.00583
173 | AAATCCAA | 0.142
174 | GCTTCGTA | 0.329
175 | AAAAGGAT | -0.00496
176 | GGAAACCC | 0.106
177 | CCGTCCCC | 0.00017
178 | AACAGACC | -0.179
179 | GGGAGTGA | -0.0739
180 | ACCCCGCC | 0.0633
181 | GCATCCCC | 0.351
182 | CTTGGTGC | 0.116

Row | Sequence | PBM E-score
183 | TGCAACCA | 0.261
184 | ACAGCACA | -0.109
185 | AATCCAAA | 0.205
186 | CTGCGACA | -0.106
187 | CCGGAGAA | -0.189
188 | AATACAAG | 0.293
189 | CACCGGAA | 0.266
190 | GAATGGCC | -0.116
191 | CCGTCTCG | -0.0715
192 | GAGGACAC | -0.225
193 | ATAGTAAG | -0.0276
194 | AGTCCAGA | -0.0665
195 | AGTAGACG | 0.302
196 | TGGCACAA | -0.0481
197 | AACCAACA | 0.0425
198 | ATGCATCA | -0.0769
199 | GTGGGGTA | 0.286
200 | GGGTTGCA | -0.0951
201 | ATAGCACC | 0.159
202 | AGCTAATA | 0.0193
203 | ACAGAAAA | -0.076
204 | GAATCCCA | 0.367
205 | GTCAAAAA | 0.144
206 | ACCGAACG | 0.0306
207 | ATTCCAAT | 0.299
208 | AAGCAAAA | -0.075

Row | Sequence | PBM E-score
209 | CCATCCGG | -0.0299
210 | CCACTATC | 0.368
211 | CTGGAAGC | 0.45
212 | TAGTATGA | 0.0561
213 | AAATTTTA | 0.126
214 | AAATCAAA | 0.0655
215 | GGGGACCA | 0.194
216 | AATGGAAG | 0.27
217 | GCCAAAAC | 0.128
218 | CGTTGCCA | 0.0696
219 | ACCGTCCT | -0.196
220 | CACGGAAC | 0.0756
221 | GCCTTCAC | -0.0793
222 | GTCGTTGA | -0.219
223 | GGCAACCC | 0.176
224 | AAGGTTGT | 0.0394
225 | AGAGGAAC | 0.177
226 | GCGGAACC | 0.341
